This is an account of results in PubChem BioAssay.

Test [1] relates to Plasmodium falciparum Sir2 (PF13_0152, Sir2A). As to the kind of experiment: Plasmodium falciparum Sir2A binding compounds – biochemical, small-molecule microarray, 635 nm fluorescence, primary screen (AID 1098).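 Further: score merges spot fluorescence intensity with its signal-to-noise ratio.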 To be noted: fluorescence 635 nm, higher = more signal.
A short description of test [2]: probe aDKK1 binding to arrayed compounds – biochemical, biotinylated probe, 635/667 nm fluorescence, primary screen (AID 1099).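 Further: score merges 667nm spot fluorescence with signal to noise across triplicate slides; reference of the scale not given here.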 The following applies: small-molecule microarray, higher = more signal.
Test [3] in a line: probe aCHRDL2 binding to arrayed compounds – biochemical, biotinylated probe, 635/667 nm fluorescence, primary screen (AID 1100). The following applies: small-molecule microarray, higher = more signal.
The nature of test [4]: change in splice reporter luminescence, either direction, cell-based, HEK293, spliceosome inhibition project, primary screen (AID 1101).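 Further: HEK293 cells carrying a splicing-competent luciferase reporter gene; test concentration not given here.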 To be noted: HEK293 splicing luciferase reporter, 24 h, higher = more signal, called active from +8 up or from −8 down. On the technique in general: Reporter assays use an easily measured gene product as a stand-in for the process of interest.

Test [5] has as its target Fibroblast growth factor 10 (Homo sapiens) (UniProt O15520). As to the kind of experiment: compounds binding fibroblast growth factor 10 – biochemical, small-molecule microarray, 635 nm fluorescence, primary screen (AID 1102). The following applies: FGF10 binding, fluorescence 635 nm, higher = more signal.
Test [6] concerns glycogen synthase kinase-3 (GSK3A per assay name; protocol says GSK3B). As to the kind of experiment: compounds binding glycogen synthase kinase-3 – biochemical, small-molecule microarray, 635 nm fluorescence, GSK3A, primary screen (AID 1103). Further: the record names both GSK3A and GSK3B. To be noted: fluorescence 635 nm, higher = more signal.
The target in test [7] is Epidermal growth factor receptor (Homo sapiens) (UniProt P00533). As to the kind of experiment: compounds binding epidermal growth factor receptor – biochemical, small-molecule microarray, 635 nm fluorescence, primary screen (AID 1104).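 Further: score merges 667 nm emission intensity with spot signal to noise over triplicate slides.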 The following applies: EGFR binding, higher = more signal.
Sequence of Epidermal growth factor receptor (Homo sapiens) (P00533 whole entry, looked up): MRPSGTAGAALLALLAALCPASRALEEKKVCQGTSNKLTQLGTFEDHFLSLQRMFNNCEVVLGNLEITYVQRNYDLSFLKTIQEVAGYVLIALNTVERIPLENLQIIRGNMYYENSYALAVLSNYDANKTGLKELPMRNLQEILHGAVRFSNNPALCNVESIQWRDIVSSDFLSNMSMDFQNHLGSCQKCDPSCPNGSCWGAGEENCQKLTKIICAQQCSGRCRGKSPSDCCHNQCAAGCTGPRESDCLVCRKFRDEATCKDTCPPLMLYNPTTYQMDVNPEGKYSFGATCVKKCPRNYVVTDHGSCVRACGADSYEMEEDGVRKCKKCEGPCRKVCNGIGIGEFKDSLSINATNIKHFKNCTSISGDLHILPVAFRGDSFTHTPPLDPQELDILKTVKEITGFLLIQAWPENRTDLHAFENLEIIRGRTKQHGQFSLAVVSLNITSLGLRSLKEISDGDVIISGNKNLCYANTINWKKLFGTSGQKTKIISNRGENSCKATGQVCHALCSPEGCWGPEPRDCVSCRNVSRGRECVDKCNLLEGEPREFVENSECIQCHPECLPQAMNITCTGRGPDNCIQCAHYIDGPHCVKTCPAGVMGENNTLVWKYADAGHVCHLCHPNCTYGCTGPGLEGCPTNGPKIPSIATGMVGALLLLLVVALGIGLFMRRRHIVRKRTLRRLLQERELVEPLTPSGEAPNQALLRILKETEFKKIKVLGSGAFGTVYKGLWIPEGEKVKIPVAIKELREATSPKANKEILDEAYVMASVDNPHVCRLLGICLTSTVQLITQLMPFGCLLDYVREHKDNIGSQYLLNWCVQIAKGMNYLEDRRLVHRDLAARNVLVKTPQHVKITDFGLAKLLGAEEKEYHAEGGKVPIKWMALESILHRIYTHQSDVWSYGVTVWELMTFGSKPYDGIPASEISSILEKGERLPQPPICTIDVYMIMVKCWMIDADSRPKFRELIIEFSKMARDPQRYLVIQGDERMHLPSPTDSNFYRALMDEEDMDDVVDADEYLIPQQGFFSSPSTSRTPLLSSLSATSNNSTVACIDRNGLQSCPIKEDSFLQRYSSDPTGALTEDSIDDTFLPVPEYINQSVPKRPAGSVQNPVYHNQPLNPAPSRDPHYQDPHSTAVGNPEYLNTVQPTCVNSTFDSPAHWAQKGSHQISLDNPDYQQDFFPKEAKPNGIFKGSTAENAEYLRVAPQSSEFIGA
The target in test [8] is Follistatin-related protein 3 (Homo sapiens) (UniProt O95633). As to the kind of experiment: compounds binding follistatin-related protein 3 – biochemical, small-molecule microarray, 635 nm fluorescence, primary screen (AID 1105).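 Further: score merges emission near 667 nm and signal to noise per printed spot across three slides.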 To be noted: FSTL3 binding, higher = more signal.
Sequence of Follistatin-related protein 3 (Homo sapiens) (O95633 whole entry, looked up): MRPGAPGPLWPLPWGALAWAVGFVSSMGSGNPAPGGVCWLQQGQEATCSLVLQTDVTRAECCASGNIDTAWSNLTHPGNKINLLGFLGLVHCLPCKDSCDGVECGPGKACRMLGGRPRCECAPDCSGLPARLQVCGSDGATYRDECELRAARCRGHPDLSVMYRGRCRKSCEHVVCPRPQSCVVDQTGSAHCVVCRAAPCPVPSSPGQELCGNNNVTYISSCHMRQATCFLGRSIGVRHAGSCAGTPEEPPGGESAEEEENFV
For test [9], the target named is Dickkopf-related protein 1 (Homo sapiens) (UniProt O94907). As to the kind of experiment: small molecules binding DKK1 protein – biochemical, small-molecule microarray, 635 nm fluorescence scan, primary screen (AID 1106).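 Further: score merges emission near 667 nm with signal to noise over three replicate slides.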 The following applies: higher = more signal.
Sequence of Dickkopf-related protein 1 (Homo sapiens) (O94907 whole entry, looked up): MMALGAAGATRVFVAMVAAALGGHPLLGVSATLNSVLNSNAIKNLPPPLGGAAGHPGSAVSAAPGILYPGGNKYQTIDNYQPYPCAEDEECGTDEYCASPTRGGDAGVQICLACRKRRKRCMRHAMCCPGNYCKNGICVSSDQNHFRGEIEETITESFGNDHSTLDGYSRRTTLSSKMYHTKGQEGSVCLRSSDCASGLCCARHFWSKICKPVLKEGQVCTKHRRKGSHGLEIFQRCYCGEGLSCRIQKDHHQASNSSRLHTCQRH
The test system of test [10] is Inhibin beta A chain (activin A). As to the kind of experiment: small molecules binding activin A – biochemical, small-molecule microarray, 635 nm fluorescence scan, primary screen (AID 1107).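 Further: mouse activin A protein probed at 4.33 µg/mL on printed slides; score merges bound-protein fluorescence near 667 nm with spot signal-to-noise.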 To be noted: INHBA, higher = more signal.

Each structure is given as a SMILES string. Calls of active or inactive are those of the source.

Sequence of Fibroblast growth factor 10 (Homo sapiens) (O15520 whole entry, looked up): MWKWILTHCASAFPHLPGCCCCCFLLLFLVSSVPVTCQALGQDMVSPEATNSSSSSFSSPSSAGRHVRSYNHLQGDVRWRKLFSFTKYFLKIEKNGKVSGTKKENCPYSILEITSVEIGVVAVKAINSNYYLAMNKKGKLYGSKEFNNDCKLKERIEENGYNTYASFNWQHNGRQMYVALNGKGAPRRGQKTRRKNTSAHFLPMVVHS

For `O[C@@H](Cc1ccccc1)[C@H]1C2C=CCCC=C2CN1Cc1cccc(Cl)c1` (stereo not given in full), the composite z-score in test [1] is 0.77; in test [2], -0.0422; in test [3], -0.284; in test [5], 0.9; in [6] it was 1.08; in test [7], 0.231. In addition, the composite z-score in test [8] was 1.24; in test [9] it was 0.496; in test [10] it was 0.296. In test [4], the z-score was -0.381 (inactive).
As to `O=C1C2C=CC(C(O)c3cccc4ccccc34)N(Nc3ccccc3F)C2C(=O)N1c1ccccc1` (stereo not given), the composite z-score was 0.927 in [1]; 0.977 in test [2]; 1.02 in test [3]; 0.606 in test [5]; 1.18 in test [6]; 0.172 in test [7]. Besides, the composite z-score in test [8] is 0.79; in test [9], -0.311; in [10], 0.723. Also, in test [4], the z-score is -0.05 (inactive).
Regarding `C=CCC(OC(C)=O)[C@@H]1[C@@H](N(Cc2ccc(-c3ccccc3)cc2)C(=O)c2ccc(-c3ccccc3)cc2)c2cc(OCCCO)ccc2N1C(=O)Cc1ccc2ccccc2c1` (stereo not given in full), the composite z-score is -0.316 in test [1]; -0.108 in [2]; 0.336 in [3]; -0.133 in test [5]; -0.0682 in test [6]; 0.0825 in [7]. Further, the values for the composite z-score in test [8], in [9] and in test [10] were 0.394, 0.0989 and 1.11, respectively. The z-score in test [4] was -0.412 (inactive).
As to `O=C1O[C@@H](c2ccccc2)[C@@H](c2ccccc2)N2[C@@H](c3ccccc3OCCO)[C@]3(C(=O)Nc4ccc(C#CC5=CCCCC5)cc43)[C@@H](C(=O)N3CCCCCCC3)[C@H]12`, the composite z-score in test [1] stood at 2.01; in test [2] it was 2.94; in test [3], 1.63; in [5], 1.54; in [6] it was 1.39; in test [7], 1.81. Further, the composite z-score in test [8] was 1.75; in test [9] it was 2.56; in test [10] it was 1.8. Moreover, in [4], the z-score is -1.06 (inactive).
In the case of `O=C1C[C@@](C(=O)NC2CC2)(c2ccc([N+](=O)[O-])cc2)[C@@H](c2ccc(CO)cc2I)N1C1CCCCC1`, the composite z-score was 1.02 in [1]; 0.666 in [2]; -0.0524 in [3]; 1.19 in [5]; 0.931 in test [6]; 0.414 in test [7]. Further, the composite z-score came out at 1.25 in test [8], 0.486 in test [9] and 0.245 in [10]. The z-score in test [4] is -0.497 (inactive).
For the molecule `C=C(C(=O)CC[C@@H](OC(=O)c1cccnc1)c1ccccc1OCCO)C(C)C`, the composite z-score is 0.0757 in test [1]; -0.181 in test [2]; 0.0623 in test [3]; 0.969 in [5]; 0.342 in [6]; 0.029 in test [7]. Further, the composite z-score in test [8] turned out to be 0.401; in [9], 0.063; in test [10], 1.34. Moreover, the z-score in [4] is 1.34 (inactive).
For the molecule `O=C1C[C@]2(c3ccc([N+](=O)[O-])cc3)C(=O)N(CC(F)(F)F)c3cc(CO)ccc3[C@H]2N1C1CCCCC1`, the composite z-score in test [1] was -0.535; in test [2], 0.246; in test [3], 0.564; in test [5], -0.431; in test [6] it was -0.161; in test [7] it was -1.1. Besides, the composite z-score is -0.883 in test [8], -0.906 in test [9] and 0.23 in test [10]. In addition, the z-score in test [4] was 0.465 (inactive).
In the case of `CN(C)CCCCCCNC(=O)[C@H]1C[C@H]2C(=O)N3CCC[C@H]3C(=O)N2[C@H]1c1ccc(O)cc1`, the composite z-score in [1] was found to be 1.42; in test [2], 0.11; in test [3] it was 0.0341; in test [5], 1.28; in test [6] it was 1.35; in test [7] it was 1.6. For the same molecule, the composite z-score in [8] amounted to 1.44; in test [9] it was 1.25; in [10], 1.08. Besides, in test [4], the z-score was -0.8 (inactive).
Take `CCCC[C@@H]1C[C@H]1[C@@H](NC(=O)c1cccs1)c1ccc(-c2ccccc2)cc1`: the composite z-score in [1] is -0.0357; in test [2], -0.0102; in test [3], 0.69; in test [5], 0.655; in test [6] it was -0.595; in [7], -0.0136. The results for the composite z-score in test [8], in [9] and in test [10] were 0.369, -0.116 and 1.3, respectively. For the same molecule, the z-score in test [4] is -1.23 (inactive).
As to `C=CCN1C(=O)[C@@]2(CC=C)N=C(c3ccc(OCCCO)cc3)O[C@H]2c2ccccc21`, the composite z-score came to 1.66 in [1]; 0.801 in test [2]; 1.08 in [3]; 1.45 in test [5]; 1.32 in test [6]; 0.734 in test [7]. In addition, the composite z-score in test [8] was determined as 1.41; in test [9], 1.14; in test [10], 1.2. Also, the z-score in test [4] was -1.63 (inactive).
As for `CCCCC(CC)C(O)C1C=CC2C(=O)N(Cc3ccccc3)C(=O)C2N1n1cnnc1` (stereo not given), the composite z-score was -0.503 in test [1]; 0.197 in [2]; 0.552 in test [3]; -0.0566 in test [5]; -0.0058 in test [6]; -0.286 in test [7]. For the same molecule, the composite z-score in test [8] is 0.0568; in test [9], -0.691; in test [10], 0.82. Further, the z-score in test [4] was -0.44 (inactive).
Take `CCC(CC)C(O)C1C=CC2C(=O)NC(=O)C2N1Nc1ccccn1` (stereo not given): the composite z-score was 0.259 in [1]; 0.572 in test [2]; -0.705 in test [3]; 0.269 in test [5]; 0.291 in test [6]; 0.384 in test [7]. Moreover, the figures for the composite z-score in test [8], in test [9] and in test [10] were 0.584, 0.816 and 1.29, respectively. In addition, the z-score in [4] was 1.17 (inactive).
In the case of `O=C1[C@@]23C=C(Br)[C@H](C[C@@H]2CCOC3)[C@@]12CO2`, the composite z-score in test [1] is 0.204; in test [2], -0.327; in [3], -0.478; in test [5] it was 0.254; in test [6] it was 0.329; in [7], 0.442. The values for the composite z-score in test [8], in [9] and in [10] were 0.473, 0.485 and 0.684, respectively. In addition, the z-score in test [4] is 0.149 (inactive).
As for `CC(C)NC(=O)[C@@]1(C)c2ccccc2C(=O)N(Cc2cc(C(F)(F)F)cc(C(F)(F)F)c2)[C@H]1c1ccc(CO)cc1`, the composite z-score is 1.2 in test [1]; 0.0251 in [2]; 1.17 in test [3]; -0.609 in test [5]; -0.589 in test [6]; -0.584 in test [7]. In addition, the composite z-score was -1.13 in [8], -0.788 in test [9] and -0.0259 in test [10]. Moreover, the z-score in [4] was 0.207 (inactive).
Regarding `O=C(NCCN1CCOCC1)[C@@H]1c2ccccc2C(=O)N(C2CCCCC2)[C@H]1c1ccc(CO)cc1`, the composite z-score in test [1] was 1.06; in test [2] it was 0.484; in test [3], 0.92; in test [5] it was -0.534; in [6], -0.362; in [7] it was -1.03. The composite z-score is -0.942 in [8], -0.809 in test [9] and 0.891 in [10]. For the same molecule, in [4], the z-score is 0.261 (inactive).
